Molecules are shown by their SMILES. Where “and” joins values, the source holds several entries; their conditions need not be identical. Equal entries are not always repeated. The whole screen tested about 360,000 compounds, of which about 3,700 (1%) were called active. This is one part of a sample in which actives are shown more often than they occur. Cut-off read from the data, not from the text of the source: active = activation above about 30%; inactive = the rest. More than one record can exist for a structure, and the calls need not agree.

D(1A) dopamine receptor (Homo sapiens), sequence (P21728 whole entry, looked up): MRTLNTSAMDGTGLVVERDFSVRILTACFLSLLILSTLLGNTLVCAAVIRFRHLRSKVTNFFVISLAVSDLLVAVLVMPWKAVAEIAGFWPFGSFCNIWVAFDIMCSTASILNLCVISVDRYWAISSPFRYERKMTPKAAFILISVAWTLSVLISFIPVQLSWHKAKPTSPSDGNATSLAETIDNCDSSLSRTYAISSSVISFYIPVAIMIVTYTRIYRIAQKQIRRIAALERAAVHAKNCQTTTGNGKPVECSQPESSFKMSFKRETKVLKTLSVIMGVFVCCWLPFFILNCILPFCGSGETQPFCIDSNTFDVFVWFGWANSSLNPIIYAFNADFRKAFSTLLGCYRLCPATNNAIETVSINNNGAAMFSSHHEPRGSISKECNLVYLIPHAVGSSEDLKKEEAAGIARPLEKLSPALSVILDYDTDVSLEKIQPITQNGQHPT

The test addresses D(1A) dopamine receptor (Homo sapiens) (UniProt P21728). Nature of the test: Allosteric Agonists of the Human D1 Dopamine Receptor: qHTS. Note: 0% is about no effect. As to conditions: HEK293 T-REx D1 cells, calcium flux, agonist mode; at 2 µM; stronger effect = higher value. A digest of the protocol:
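Tetracycline-induced HEK293 TREx D1 cells, force-coupled to calcium signalling, were dye-loaded with a no-wash calcium kit. Compound was pin-added after a 10 s baseline. Fluorescence was read kinetically at 1 cycle/s for 180 s, with calcium rises flagged as agonism.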
In general terms: Quantitative high-throughput screening tests each substance at several concentrations.
Regarding `Cc1cc(C)c2oc(-c3cccc(NC(=O)c4cccc(F)c4)c3C)nc2c1`, the activation is 1.24% (inactive).
The same measure for `O=C(CNC(=O)c1ccccc1F)c1ccc(Br)cc1`: -0.969% (inactive); for `CCn1cc(C(=O)NCc2ccc(C)cc2)c(=O)c2cc(S(=O)(=O)N3CCc4ccccc4C3)ccc21`: -1.37% (inactive); for `Cc1ccccc1CN1C(=O)c2ccccc2Sc2ccc(C(=O)NCCCN3CCOCC3)cc21`: 16.6% (inactive) and 53.8% (active).
On to `O=C(CNC(=O)c1ccc(Cl)c(C(F)(F)F)c1)OC(C(=O)Nc1cc(C(F)(F)F)ccc1Cl)c1ccccc1` (configuration not stated), for which the activation was 15.3% (inactive).
The same measure for `CCOc1ccc(NC(=O)c2cn(C3CCCCC3)c(=O)c3c2c2ccccc2n3C)cc1`: 2.25% (inactive); for `O=C(NCCCCc1ccccc1)C1CC(c2ccc([N+](=O)[O-])cc2)=NO1` (configuration not stated): 7.04% (inactive).
The same measure for `COc1cccc(N=C2SC(C(=O)Nc3cccc(Cl)c3)CC(=O)N2C)c1` (configuration not stated): 25.2% (inactive).
The same measure for `N=C(N)SCc1cccc2ccccc12`: 47.6% (active); for `COCCNc1ncnc2c1c(-c1ccccc1)cn2-c1ccc(C)c(Cl)c1`: 2.02% (inactive).
Regarding `CCC(C(=O)Nc1cccc(-c2nc3cccnc3s2)c1C)c1ccccc1` (configuration not stated), the activation was 6.2% (inactive).
Consider `Cc1cccc(NC(=O)N2CCCCCC2)c1C`, for which the activation was 0.571% (inactive).
The result for `CC1=C(C(=O)OCC(C)C)C(c2ccc(OCc3ccccc3)cc2)N2C(=O)CCSC2=N1` (configuration not stated) reads 13.9% (inactive).
The same measure for `CCn1c(=O)c(=O)n(CC)c2cc(N3CCCCC3)c(NC(=O)c3cccc(F)c3)cc21`: -0.479% (inactive).
The same measure for `CCCCN(CCCNC(=O)c1cc(Nc2ccccc2OC)nc2ccccc12)c1ccccc1`: 0.606% (inactive).
Take `Cc1ccc2[nH]cc(CCNC(=O)C3CCCCC3)c2c1`: the activation was 5.96% (inactive).
Consider `O=C1/C(=C/c2coc3ccc(O)cc3c2=O)SC(=S)N1c1ccccc1`, for which the activation is 5.55% (inactive).
Take `CCc1cccc(NC(=O)c2cnc(N3CCOCC3)c3ccccc23)c1`: the activation was -0.292% (inactive).
The same measure for `O=C(OCCN=C1NS(=O)(=O)c2ccccc21)c1cccc([N+](=O)[O-])c1`: 3% (inactive); for `O=C(NCc1ccccc1)c1cc(-c2cccc(Cl)c2)on1`: 3.77% (inactive); for `Cc1ccc2c(=O)c(C(=O)c3cccc(Cl)c3)cn(CC(=O)NCc3ccccc3)c2n1`: 0.234% (inactive).
The result for `COC(=O)c1c(NC(C)=O)sc(C(=O)Nc2ccccc2OC)c1C` reads 2.77% (inactive); that for `O=C(NCCCN1CCOCC1)c1ccc2c(c1)N(Cc1cccc(F)c1)C(=O)c1ccccc1S2`, 37.5% (active).
The same measure for `c1ccc2c(c1)OCC(CNc1ncnc3nc[nH]c13)O2` (configuration not stated): 182% (active); for `COc1ccc(NC(=O)C2CCCN(S(=O)(=O)c3c(C)[nH]c(=O)[nH]c3=O)C2)c(OC)c1` (configuration not stated): 3.17% (inactive).
In the case of `CN(c1ccccc1)S(=O)(=O)c1cccc(C(=O)NNC(=O)c2ccncc2)c1`, the activation is 0.604% (inactive).
In the case of `CCOc1cccc2cc(-c3cn4c(n3)sc3cc(C)ccc34)c(=O)oc12`, the activation is 0.779% (inactive).
The result for `O=C(N/N=C/c1sc(N2CCCCC2)nc1-c1cccs1)c1cccnc1` reads 32.8% (active); that for `Cc1ccc(-c2nn(CCC(=O)Nc3ccc(OC(F)(F)F)cc3)c(=O)c3ccccc23)cc1`, 1.41% (inactive).
Take `c1ccc2c(c1)C(=NC1CCCCC1)NC2=NC1CCCCC1`: the activation was 30.7% (active).
As to `CCCCCCCCCCOC(=O)C[N+](C)(C)CC1CCCCC1O` (configuration not stated), the activation was 31.1% (active).
The result for `O=C(CN1C(=O)/C(=C/c2ccccc2F)Sc2ccccc21)NCc1cccnc1` reads 4.38% (inactive); that for `CCOC(=O)C1CCN(C(=O)C2CCN(S(=O)(=O)c3c(C)noc3C)CC2)CC1`, -2.99% (inactive).
The same measure for `CCOC(=O)CNC(=O)c1cc2c(=O)n3cccc(C)c3nc2s1`: -0.0788% (inactive); for `Cc1nn(C)c(C)c1Sc1ccccc1N`: 37.1% (active); for `COc1ccc(Cl)cc1S(=O)(=O)Nc1cccc(C(=O)O)c1`: 2.88% (inactive).
The result for `CCC(=O)N1CCc2cc(Br)cc(S(=O)(=O)Nc3ccc(C)cc3C)c21` reads 0.918% (inactive); that for `CC(=O)c1c(C)[nH]c(C(=O)COC(=O)c2cccc(S(=O)(=O)N(C)c3ccccc3)c2)c1C`, 31.9% (active).
Turning to `COc1ccc(NC(=O)CCN2CCN(CCO)CC2)cc1`, the activation is 1.35% (inactive).
The result for `COc1ccc(S(=O)(=O)NCc2cccn2Cc2cccc(C)c2)cc1` reads 23.9% (inactive); that for `Cc1ccc(-c2nn(-c3ccccc3)cc2/C=C2\SC(=S)N(CCCCCC(=O)O)C2=O)o1`, 44.7% (active).
The same measure for `CC(NC(=S)Nc1ccc(S(N)(=O)=O)cc1)c1ccc2c(c1)OCO2` (configuration not stated): 3.07% (inactive); for `Fc1cccc(Cl)c1COc1ccc(-c2nnco2)cc1`: 4.97% (inactive).
The same measure for `O=S(=O)(NC1CC1)c1ccc2c3c(cccc13)CC2`: 2.42% (inactive); for `COc1ccc(-c2noc(CSc3nc4ccc(C)cc4[nH]3)n2)cc1`: 5.23% (inactive).
Consider `CC(=O)c1c(Nc2ccccc2)sc(C(=O)c2ccccc2)c1C`, for which the activation is 5.07% (inactive).
The result for `CCOc1ccc(-n2c(C)nc3c(cnn3-c3ccc(C)cc3)c2=O)cc1` reads 0.209% (inactive); that for `CCCCNC(=O)c1c[nH]c2ccc(S(=O)(=O)Nc3ccc(OCC)cc3)cc2c1=O`, 5.78% (inactive); that for `CC(=O)c1cc(NC(=O)c2ccccc2)c(=O)oc1/C=C/N(C)C`, 30.3% (active).
`COC(=O)c1ccc(Sc2ccc(F)cc2)c(N)c1`: the activation was 2.52% (inactive).
The same measure for `c1ccc(C[C@H]2CNCCN2CCC23CC4CC(CC(C4)C2)C3)cc1`: 39.5% (active).
For the molecule `Cc1cccc(NC(=O)c2cc3c(C)nn(-c4ccccc4)c3s2)c1`, the activation is 2.46% (inactive).
The same measure for `N#CC1(NC(=O)COC(=O)CCN=C2NS(=O)(=O)c3ccccc32)CCCCC1`: 4.55% (inactive); for `Fc1cnc(N2CCOCC2)nc1NCc1ccccc1`: 1.23% (inactive); for `O=C(COc1ccccc1)OCc1cc(=O)n2nc(-c3cccs3)sc2n1`: 3.1% (inactive).
As for `Cc1ccc(CNC(=O)Cn2c(=O)ccc3cc(S(=O)(=O)N4CCCC4)ccc32)cc1`, the activation is -0.173% (inactive).
The result for `Cc1ccc(S(=O)(=O)c2c(Nc3cccc(Cl)c3)sc(C(=O)c3ccc4c(c3)OCO4)c2N)cc1` reads 61.9% (active); that for `O=S(=O)(Nc1ccccc1N1CCOCC1)c1ccc(Cl)s1`, 0.142% (inactive).
The result for `CC(Oc1ccc(Br)cc1)C(=O)NC1CCCCCC1` (configuration not stated) reads 1.77% (inactive).
Take `N=c1c2c(-c3ccccc3)c(-c3ccccc3)n(Cc3ccccc3)c2ncn1CCCO`: the activation is 112% (active).
As for `CCN(Cc1ccccc1)C(=O)c1cn(-c2cccc(OC)c2)c(=O)c2ccccc12`, the activation was 0.204% (inactive).
The result for `CCOc1ccc(Cn2nnc(C(=O)Nc3ccc(OC)cc3OC)c2N)cc1` reads 6.39% (inactive); that for `CCOC(=O)c1cc2ccccc2n1CC(=O)c1ccccc1`, 6.36% (inactive); that for `C=CCSc1nsc(NC(=O)Nc2cccc(C(C)=O)c2)n1`, 34.2% (active).
The result for `COc1ccc(-c2nc3sc(CCNC(=O)C(C)(C)C)c(C)n3n2)cc1` reads 3.98% (inactive); that for `C/C(N)=C(/C#N)C(=O)COC(=O)C1=NN(c2ccccc2)C(=O)CC1`, 2.53% (inactive); that for `COc1ccc(N(CC(=O)NCCc2ccc(Cl)cc2)S(=O)(=O)c2c(C)nn(C)c2C)cc1`, 0.495% (inactive).
`COc1cc(/C=C2/SC(=S)N(Cc3ccccc3)C2=O)cc(OC)c1O`: the activation was 61.8% (active).
For the molecule `COc1cc(NC(=O)c2cc([N+](=O)[O-])ccc2Br)ccc1NC(=O)c1ccco1`, the activation was 0.47% (inactive).
The result for `CC(Oc1ccc2ccccc2c1)C(=O)NNC(=S)NC(=O)c1ccco1` (configuration not stated) reads 50.2% (active).
The same measure for `CCC(=O)N1CCc2cc(S(=O)(=O)NC(Cc3ccccc3)C(=O)NCc3ccccc3)ccc21` (configuration not stated): 0.429% (inactive); for `O=C(NC1CC1)C1=C[C@H](c2c[nH]c3ccccc23)C[C@H](OCc2ccc(CO)cc2)O1`: 7.93% (inactive); for `COc1ccc(-n2c(C)nc3c(cnn3-c3ccc(F)cc3)c2=O)cc1`: 9.13% (inactive).
The result for `CCc1ccc(-c2nn(-c3ccccc3C)cc2C(=O)N2CCN(C3CCS(=O)(=O)C3)CC2)cc1` (configuration not stated) reads 1.59% (inactive).
As for `Cc1ccc(C)c(N2CCN(Cc3nnc(-c4ccccc4)o3)CC2)c1`, the activation was 6.92% (inactive).
The same measure for `O=C1CCCc2cc(S(=O)(=O)N3CCCC(C(=O)NCc4ccccc4)C3)ccc2N1` (configuration not stated): 1.11% (inactive); for `CCCn1nc(C(=O)N2CCCc3ccccc32)c2ccccc2c1=O`: 0.113% (inactive); for `O=C(Nc1ccc2nc(SCC(=O)N3CCCc4ccccc43)sc2c1)c1ccc(F)cc1`: 5.54% (inactive).
The result for `Cc1ccc(-c2noc(CSc3nnc(-c4ccc(Cl)cc4)n3C)n2)cc1` reads -2.32% (inactive).
With `CC(C)(C)c1ccc(Oc2ccc(N)cc2)cc1`, the activation was 5.93% (inactive).
The result for `O=C(CNC(=O)c1ccccc1)OC(C(=O)Nc1cc([N+](=O)[O-])ccc1F)c1ccccc1` (configuration not stated) reads 1.22% (inactive); that for `COC(=O)c1cc(S(=O)(=O)NCC2CCN(Cc3ccc(Cl)cc3)CC2)cn1C`, 35.7% (active).
The result for `C/C(=N\NC(N)=S)c1ccncc1` reads 0.713% (inactive).
The same measure for `COc1ccc(NC(=O)Nc2cccc(-c3noc(C)n3)c2)cc1`: -0.581% (inactive); for `O=[S+]([O-])(c1ccc(OC(F)(F)F)cc1)N1CCN([S+](=O)([O-])c2ccc3c(c2)OCCO3)CC1`: 4.97% (inactive).
Take `CCCN(CCC)S(=O)(=O)c1ccc(C(=O)NNC(=O)c2cc(OC)c(OC)c(OC)c2)cc1`: the activation is 6.23% (inactive).
The result for `CCN(CC)CCN(C(=O)c1ccc(N2C(=O)CCC2=O)cc1)c1nc2cc3c(cc2s1)OCO3` reads 5.63% (inactive).
